Laboratory results published in PubChem BioAssay (EPA / NIEHS).
Results filed as inconclusive are left out. Calls of active or inactive are those of the source. How the source made its calls: active means hit-call score of the fitted dose curve at least 0.9, where 1 is the maximum; inconclusive means response in the unintended direction; inactive means score below 0.9.

Legend:
[1] = Tanguay_ZF_120hpf_OTIC_legacy: (Legacy) Oregon State University Tanguay Lab 120 Hour Post-fertilization zebrafish Assay for Otic Vesicle Malformation (AID 2283639)
Summary of the method: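 Wild-type zebrafish larvae, whole-embryo exposure from early stage to 120 hpf at 28C. Binary brightfield scoring of otic vesicle morphology, fitted in the positive direction against the DMSO baseline.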

[2] = Tanguay_ZF_120hpf_PE_legacy: (Legacy) Oregon State University Tanguay Lab 120 Hour Post-fertilization zebrafish Assay for Pericardial Edema (AID 2283640)
Summary of the method: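 Read-out is the presence or absence of pericardial edema at 120 hpf under brightfield, with gain of signal fitted against DMSO controls. Larvae (5D wild-type) were statically exposed at 28C with 0.64% final DMSO.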

[3] = Tanguay_ZF_120hpf_BRAI_legacy: (Legacy) Oregon State University Tanguay Lab 120 Hour Post-fertilization zebrafish Assay for Brain Malformation (AID 2283641)
Summary of the method: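 Brain malformation in Tropical 5D zebrafish was recorded as a binary endpoint after static compound exposure from early development to 120 hpf at 28C. Activity was analysed against DMSO as negative control.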

[4] = Tanguay_ZF_120hpf_SOMI_legacy: (Legacy) Oregon State University Tanguay Lab 120 Hour Post-fertilization zebrafish Assay for Somite Malformation (AID 2283647)
Summary of the method: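 5D WT zebrafish; chorion removed 4 hpf; 1 embryo/well from 6 hpf; static exposure to 120 hpf, 28C, 0.64% DMSO final. Endpoint: somite malformation, binary, brightfield. Mortality excluded.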

[5] = Tanguay_ZF_120hpf_PFIN_legacy: (Legacy) Oregon State University Tanguay Lab 120 Hour Post-fertilization zebrafish Assay for Pectoral Fin Malformation (AID 2283648);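 further: each larva judged yes or no for fin defect by brightfield with dead larvae skipped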
Summary of the method: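 Pectoral fin malformation was recorded as a binary endpoint at 120 hpf in wild-type Tropical 5D larvae, which had been dechorionated and exposed statically from 6 hpf at 28C in 0.64% DMSO. Dead embryos were excluded.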

[6] = Tanguay_ZF_120hpf_CFIN_legacy: (Legacy) Oregon State University Tanguay Lab 120 Hour Post-fertilization zebrafish Assay for Caudal Fin Malformation (AID 2283649)
Summary of the method: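 Embryos were collected from Tropical 5D wild-type adults and dechorionated at 4 hpf. At 6 hpf each was exposed, one per well, at 0.64% DMSO and 28C. At 120 hpf fin morphology was scored; dead embryos were excluded.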

[7] = Tanguay_ZF_120hpf_PIG_legacy: (Legacy) Oregon State University Tanguay Lab 120 Hour Post-fertilization zebrafish Assay for Pigmentation Malformation (AID 2283650)
Summary of the method: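 Pigment malformation recorded as a binary call at 120 hpf in zebrafish (Tropical 5D) exposed singly from 6 hpf after pronase dechorionation. Static, sealed, 28C exposure, 0.64% DMSO; mortality excludes scoring; positive-direction fit against DMSO.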

[8] = Tanguay_ZF_120hpf_CIRC_legacy: (Legacy) Oregon State University Tanguay Lab 120 Hour Post-fertilization zebrafish Assay for Circulatory Malformation (AID 2283651)
Method: (§1) Tanguay_ZF_120hpf_legacy is a whole embryo, multiplexed endpoint assay using zebrafish larvae exposed for 120 hours post fertilization on a 96-well plate.Tanguay_ZF_120hpf_CIRC_legacy is one of one assay component(s) measured or calculated from the Tanguay_ZF_120hpf_legacy assay. It is designed to make measurements of zebrafish development as detected with brightfield microscopy of developing zebrafish embryos.Data from the assay component Tanguay_ZF_120hpf_CIRC_legacy was analyzed into 1 assay endpoints. This assay endpoint, Tanguay_ZF_120hpf_CIRC_legacy, was analyzed in the positive analysis fitting direction relative to DMSO as the negative control and baseline of activity. Using a type of morphology reporter, gain-of-signal activity can be used to understand changes in developmentals as they relate to the whole embryo. To generalize the intended target to other relatable targets, this assay endpoint is annotated to the zebrafish development intended target family, where the subfamily is angiogenesis.
(§2) Zebrafish husbandry: Tropical 5D wild-type adult zebrafish were housed in at an approximate density of 1000 per 100 gallon tank at the Sinnhuber Aquatic Research Laboratory, Oregon State University, Corvallis, OR. […] At 24 hpf, embryos were assessed for photomotor response using a custom photomotor response analysis tool (PRAT) and for developmental toxicity endpoints (MO24: mortality at 24 hpf, DP: developmental progression, SM: spontaneous movement, and NC: notochord distortion). At 120 hpf, locomotor activity was measured using Viewpoint Zebralab and assessed for 18 endpoints. Zebrafish acquisition and analysis program (ZAAP), a custom program designed to inventory, acquire, and manage zebrafish data, was used to collect developmental endpoints as either present or absent (i.e., binary responses were recorded). If mortality occurred for an embryo (at either 24 or 120 hpf), the non-mortality endpoints were not measured.

[9] = Tanguay_ZF_120hpf_SWIM_legacy: (Legacy) Oregon State University Tanguay Lab 120 Hour Post-fertilization zebrafish Assay for Swim Bladder Malformation (AID 2283654);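 further: swim bladder malformation in each larva scored yes or no under brightfield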
Method: as §1, with “plate.Tanguay_ZF_120hpf_SWIM_legacy” for “plate.Tanguay_ZF_120hpf_CIRC_legacy”, “Tanguay_ZF_120hpf_SWIM_legacy” for “Tanguay_ZF_120hpf_CIRC_legacy”, “Tanguay_ZF_120hpf_SWIM_legacy,” for “Tanguay_ZF_120hpf_CIRC_legacy,”, “swim bladder morphogenesis.” for “angiogenesis.”
as §2

[10] = Tanguay_ZF_120hpf_TRUN_legacy: (Legacy) Oregon State University Tanguay Lab 120 Hour Post-fertilization zebrafish Assay for Truncated Body (AID 2283655)
Summary of the method: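 5D wild-type larvae; pronase dechorionation; static exposure 6→120 hpf, 28C; DMSO 0.64% final; 5uM trimethyltin chloride positive control. Readout: presence/absence of truncated body, analyzed relative to DMSO.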

Measured: outcome

Cc1ccc([N+](=O)[O-])cc1N
inactive: [1] | [2] | [3] | [4] | [5] | [6] | [7] | [8] | [9] | [10]

Nc1ccc(C(=O)O)cc1
inactive: [1] | [2] | [4] | [5] | [6] | [7] | [8] | [9] | [10]

C1CNCCN1
inactive: [1] | [2] | [3] | [4] | [5] | [6] | [7] | [8] | [9] | [10]
